In PubChem BioAssay (Tox21):
Results filed as inconclusive are left out. Calls of active or inactive are those of the source. Unless noted, the call rests on the fitted dose curve.

Legend:
[1] = Nuclear factor erythroid 2-related factor 2/antioxidant responsive element (Nrf2/ARE) small molecule agonists: qHTS cell viability counter screen in human keratinocytes (AID 1919968; active means well fitted curve in the direction sought with a large enough effect in the repeat runs; an effect the other way counts as inactive or inconclusive; further: nearly all actives have a fitted effect of over 55% in size)
Summary of the method: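 KeratinoSens HaCaT cells, 1,500/well, preincubated 5 h, then exposed to compounds in DMSO for 23 h at 37 C/5% CO2. Viability read as CellTiter-Fluor fluorescence after 1 h, in the same wells as the ARE-luciferase read.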

[2] = Nuclear factor erythroid 2-related factor 2/antioxidant responsive element (Nrf2/ARE) small molecule agonists: luciferase reporter gene qHTS assay in human keratinocytes (AID 1919969); further: nearly all actives have a fitted effect of over 35% in size
[3] = target: Gonadotropin-releasing hormone receptor (Homo sapiens) (UniProt P30968); assay: Human gonadotropin-releasing hormone receptor (GnRHR) small molecule agonists, calcium flux assay in GnRHR-HEK293 cells (AID 1920063); further: nearly all actives have a fitted effect of over 35% in size
Sequence of Gonadotropin-releasing hormone receptor (Homo sapiens) (P30968 whole entry, looked up): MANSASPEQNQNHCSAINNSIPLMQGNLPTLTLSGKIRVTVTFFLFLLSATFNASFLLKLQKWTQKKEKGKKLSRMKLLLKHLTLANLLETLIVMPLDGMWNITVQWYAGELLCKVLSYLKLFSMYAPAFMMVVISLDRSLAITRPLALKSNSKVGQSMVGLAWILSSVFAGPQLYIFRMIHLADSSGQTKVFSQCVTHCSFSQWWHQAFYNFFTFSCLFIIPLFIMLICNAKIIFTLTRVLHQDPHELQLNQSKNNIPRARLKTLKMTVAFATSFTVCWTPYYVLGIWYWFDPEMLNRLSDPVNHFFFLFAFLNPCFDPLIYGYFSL
Summary of the method: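 HEK293 cells stably expressing human GnRHR were dye-loaded for 1 h at 37 C. Compound was added in agonist mode and fluorescence (Ex/Em 480/540) recorded kinetically for 3 min. Fifteen concentrations, triplicates.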

[4] = target: KiSS-1 receptor (Homo sapiens) (UniProt Q969F8); assay: Human kisspeptin (KISS1R) small molecule agonists, calcium flux assay in KISS1R-HEK293 cells (AID 1920064; active means well fitted curve in the direction sought with a large enough effect in the repeat runs; an effect the other way counts as inactive or inconclusive)
Sequence of KiSS-1 receptor (Homo sapiens) (Q969F8 whole entry, looked up): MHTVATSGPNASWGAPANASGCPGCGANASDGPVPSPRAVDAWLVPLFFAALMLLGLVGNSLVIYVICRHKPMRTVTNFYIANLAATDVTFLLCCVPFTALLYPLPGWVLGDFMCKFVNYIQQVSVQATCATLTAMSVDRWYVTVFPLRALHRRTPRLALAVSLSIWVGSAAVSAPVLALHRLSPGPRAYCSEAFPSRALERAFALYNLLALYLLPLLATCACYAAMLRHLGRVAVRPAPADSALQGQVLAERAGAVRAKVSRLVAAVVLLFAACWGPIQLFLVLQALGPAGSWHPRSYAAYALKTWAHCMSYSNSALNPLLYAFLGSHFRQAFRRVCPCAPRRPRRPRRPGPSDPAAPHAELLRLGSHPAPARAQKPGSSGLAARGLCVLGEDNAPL
Summary of the method: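 HEK293 cells stably expressing human KISS1R were loaded with calcium dye for 1 h at 37 C, then given compound; fluorescence (Ex/Em 480/540) was read kinetically for 3 min. Fifteen concentrations, triplicate.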

[5] = G protein-coupled receptor (GPCR) small molecule agonists, calcium flux assay: HEK293 wild type cell line counter screen (AID 1920065)
Summary of the method: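 Wild-type HEK293 cells plated 18 h, loaded with calcium dye 1 h at 37 C, then compounds added in agonist mode (ATP as positive control). Kinetic fluorescence Ex/Em 480/540 recorded 3 min at 1 sec intervals; 15 concentrations, triplicate.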

[6] = p53 small molecule agonists, cell-based qHTS assay with human liver microsomes (AID 1963577);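 further: p53 response element beta-lactamase reporter cells with liver microsomes plus NADPH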
Summary of the method: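 In this qHTS, p53 response-element beta-lactamase cells receive test compound together with a microsome/NADPH activating system (0.5 mg/mL final each) and are incubated 16 h at 37 C before LiveBLAzer fluorescence detection.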

[7] = p53 small molecule agonists, cell-based qHTS assay with rat liver microsomes (AID 1963578)
Summary of the method: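 Agonist mode in p53RE-bla reporter cells, with compounds co-incubated 16 h at 37 C alongside 0.5 mg/mL rat liver microsomes and 0.5 mg/mL NADPH (final), followed by a 2 h LiveBLAzer detection step.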

[8] = p53 small molecule agonists, cell-based qHTS assay with human liver microsomes: qHTS cell viability counter screen (AID 1963579); further: nearly all actives have a fitted effect of over 45% in size
Summary of the method: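 Metabolically activated exposure: compounds, human liver microsomes and NADPH (0.5 mg/mL final apiece) were added to p53RE-bla cells seeded 5 h earlier, left 16 h at 37 C, and then assessed for viability by CellTiter-Glo luminescence.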

[9] = p53 small molecule agonists, cell-based qHTS assay with rat liver microsomes: qHTS cell viability counter screen (AID 1963580); further: nearly all actives have a fitted effect of over 45% in size
Summary of the method: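 HCT-116 p53RE-bla, 4,000 cells/well, 5 h pre-incubation; cpd + rat liver microsomes 0.5 mg/mL + NADPH 0.5 mg/mL (final); 16 h, 37 C; CellTiter-Glo, 30 min RT; luminescence.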

[10] = p53 small molecule agonists, cell-based qHTS assay: qHTS cell viability counter screen (AID 1963581); further: nearly all actives have a fitted effect of over 45% in size
Summary of the method: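 p53RE-bla HCT-116 cells, compounds added 5 h after plating and incubated 16 h at 37 C. Cytotoxicity measured in the same wells as intracellular ATP by CellTiter-Glo luminescence after 30 min at room temperature.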

[11] = p53 small molecule agonists, cell-based qHTS assay (AID 1963582; active means well fitted activation curve with a large enough effect in the signal ratio in the repeat runs, not every such curve was filed as active; the % refers to the signal ratio)
Summary of the method: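 p53RE-bla reporter cells, compounds added in DMSO after 5 h plating, incubated 16 h at 37 C. Beta-lactamase read via 2 h room-temperature LiveBLAzer B/G FRET substrate, fluorescence intensity.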

[12] = target: 5-hydroxytryptamine receptor 2A (Homo sapiens) (UniProt P28223); assay: 5-hydroxytryptamine receptor 2A (HTR2A) small molecule antagonists, cell-based qHTS assay (AID 1963586); further: nearly all actives have a fitted effect of over 45% in size
Sequence of 5-hydroxytryptamine receptor 2A (Homo sapiens) (P28223 whole entry, looked up): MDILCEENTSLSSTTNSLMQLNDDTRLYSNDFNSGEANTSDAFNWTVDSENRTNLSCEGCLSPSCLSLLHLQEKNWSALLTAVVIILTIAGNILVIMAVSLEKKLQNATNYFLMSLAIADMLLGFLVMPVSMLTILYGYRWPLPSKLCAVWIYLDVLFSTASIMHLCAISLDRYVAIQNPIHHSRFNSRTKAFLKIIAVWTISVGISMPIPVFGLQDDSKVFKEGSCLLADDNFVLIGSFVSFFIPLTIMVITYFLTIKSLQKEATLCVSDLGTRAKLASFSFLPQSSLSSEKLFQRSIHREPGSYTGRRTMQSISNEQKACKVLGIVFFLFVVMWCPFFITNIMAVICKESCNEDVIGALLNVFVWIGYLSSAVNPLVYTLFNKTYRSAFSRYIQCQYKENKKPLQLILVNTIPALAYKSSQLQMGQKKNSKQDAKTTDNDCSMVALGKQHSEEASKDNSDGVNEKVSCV
Summary of the method: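 Antagonist-mode intracellular calcium assay: DOI (4 nM) added after 5 min compound pre-incubation at room temperature to dye-loaded HTR2A-CHO cells. Fluorescence followed for 3 min, sampled every second.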

[13] = target: 5-hydroxytryptamine receptor 2A (Homo sapiens) (UniProt P28223); assay: 5-hydroxytryptamine receptor 2A (HTR2A) small molecule agonists, cell-based qHTS assay (AID 1963587); further: nearly all actives have a fitted effect of over 30% in size
Summary of the method: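 Kinetic calcium-flux fluorescence (2 min, 1 sec intervals) after compound addition in agonist mode. HTR2A-CHO cells were cultured 18 h, then dye-loaded 1 h at 37 C.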

[14] = target: Muscarinic acetylcholine receptor M1 (Homo sapiens) (UniProt P11229); assay: Cholinergic receptor muscarinic 1 (CHRM1) small molecule antagonists, cell-based qHTS assay (AID 1963588); further: nearly all actives have a fitted effect of over 40% in size
Sequence of Muscarinic acetylcholine receptor M1 (Homo sapiens) (P11229 whole entry, looked up): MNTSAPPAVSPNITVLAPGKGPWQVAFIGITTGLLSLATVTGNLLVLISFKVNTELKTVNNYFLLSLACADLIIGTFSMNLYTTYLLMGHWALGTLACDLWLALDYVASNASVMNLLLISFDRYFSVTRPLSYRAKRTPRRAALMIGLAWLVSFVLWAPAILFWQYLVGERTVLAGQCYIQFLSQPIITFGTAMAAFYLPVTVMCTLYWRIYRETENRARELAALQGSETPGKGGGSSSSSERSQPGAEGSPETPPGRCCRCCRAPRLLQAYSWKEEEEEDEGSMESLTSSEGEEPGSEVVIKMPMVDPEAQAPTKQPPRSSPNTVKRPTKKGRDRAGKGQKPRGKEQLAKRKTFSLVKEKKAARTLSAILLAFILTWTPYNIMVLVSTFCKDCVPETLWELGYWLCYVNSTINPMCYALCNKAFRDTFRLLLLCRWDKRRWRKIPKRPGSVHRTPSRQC
Summary of the method: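 CHRM1-CHO calcium-flux assay, antagonist mode. Cells were seeded 18 h, dye-loaded 1 h at 37 C and given compound for 5 min at RT, then acetylcholine was added at 50nM. FDSS fluorescence was read 3 min; 15 concentrations, three runs.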

[15] = target: Muscarinic acetylcholine receptor M1 (Homo sapiens) (UniProt P11229); assay: Cholinergic receptor muscarinic 1 (CHRM1) small molecule agonists, cell-based qHTS assay (AID 1963589); further: nearly all actives have a fitted effect of over 35% in size
Summary of the method: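 CHO cells stably expressing human CHRM1 were loaded with calcium dye for 1 h at 37 C, then compound was added in agonist mode. Intracellular calcium fluorescence was followed kinetically at 1 s intervals. Fifteen concentrations were tested in three independent runs.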

[16] = cAMP Responsive Elements (CRE) small molecule agonists, cell-based qHTS assay (AID 1963590)
Summary of the method: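 CRE-bla HEK 293T cells, 2,000/well in DMEM with 10% dialyzed FBS and 25 mM HEPES, pre-incubated 18 h at 37 C, then exposed to compound 3 h at 37 C. Beta-lactamase reporter read with LiveBLAzer B/G FRET substrate after 2 h at room temperature.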

[17] = cAMP Responsive Elements (CRE) small molecule antagonists, cell-based qHTS assay (AID 1963591; active means well fitted inhibition curve with a large enough effect in the signal ratio in the repeat runs, not every such curve was filed as active; the % refers to the signal ratio)
Summary of the method: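 CRE-bla HEK293T cells plated 18 h, then given compound plus NKH477 at 0.25 uM final for 3 h at 37C. Beta-lactamase reporter read with LiveBLAzer B/G FRET substrate after 2 h at room temperature.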

[18] = target: Beta-2 adrenergic receptor (Homo sapiens) (UniProt P07550); assay: Adrenergic beta2 receptor (ADRB2) small molecule antagonists, cell-based qHTS assay (AID 1963592); further: series mostly up to about 92 µM; nearly all actives have a fitted effect of over 50% in size
Sequence of Beta-2 adrenergic receptor (Homo sapiens) (P07550 whole entry, looked up): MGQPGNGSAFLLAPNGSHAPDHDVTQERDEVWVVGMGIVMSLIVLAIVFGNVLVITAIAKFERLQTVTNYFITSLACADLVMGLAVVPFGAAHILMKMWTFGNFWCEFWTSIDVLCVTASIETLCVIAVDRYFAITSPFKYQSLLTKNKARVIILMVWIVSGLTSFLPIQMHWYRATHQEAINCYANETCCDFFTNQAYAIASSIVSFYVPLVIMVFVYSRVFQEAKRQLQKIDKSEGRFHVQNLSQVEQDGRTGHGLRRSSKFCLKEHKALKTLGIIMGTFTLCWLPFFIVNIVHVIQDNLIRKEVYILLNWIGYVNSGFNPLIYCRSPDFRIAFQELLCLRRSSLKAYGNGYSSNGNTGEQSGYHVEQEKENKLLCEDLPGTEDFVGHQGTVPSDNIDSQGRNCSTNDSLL
Summary of the method: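 Cells (CHO, stable ADRB2 overexpression) incubated 18-20hr at 37C; compounds added from DMSO; agonist mix (1nM isoproterenol, 100uM IBMX, 25uM Ro-20-1724) added; 0.5hr RT; d2-cAMP and anti-cAMP-cryptate added; 1hr RT; 665/615 nm read.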

[19] = target: Beta-2 adrenergic receptor (Homo sapiens) (UniProt P07550); assay: Adrenergic beta2 receptor (ADRB2) small molecule agonists, cell-based qHTS assay (AID 1963593);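 further: CHO cells stably overexpressing human ADRB2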
Summary of the method: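 CHO cells stably over-expressing ADRB2 were plated overnight at 37C, then dosed with compounds plus a stimulation mix containing 100uM IBMX and 25uM Ro-20-1724 for 0.5hr at room temperature. cAMP was measured by HTRF competition, 1hr.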

[20] = target: D(2) dopamine receptor (Homo sapiens) (UniProt P14416); assay: Dopamine D2 receptor (DRD2) small molecule agonists, cell-based qHTS assay (AID 1963594); further: nearly all actives have a fitted effect of over 35% in size
Sequence of D(2) dopamine receptor (Homo sapiens) (P14416 whole entry, looked up): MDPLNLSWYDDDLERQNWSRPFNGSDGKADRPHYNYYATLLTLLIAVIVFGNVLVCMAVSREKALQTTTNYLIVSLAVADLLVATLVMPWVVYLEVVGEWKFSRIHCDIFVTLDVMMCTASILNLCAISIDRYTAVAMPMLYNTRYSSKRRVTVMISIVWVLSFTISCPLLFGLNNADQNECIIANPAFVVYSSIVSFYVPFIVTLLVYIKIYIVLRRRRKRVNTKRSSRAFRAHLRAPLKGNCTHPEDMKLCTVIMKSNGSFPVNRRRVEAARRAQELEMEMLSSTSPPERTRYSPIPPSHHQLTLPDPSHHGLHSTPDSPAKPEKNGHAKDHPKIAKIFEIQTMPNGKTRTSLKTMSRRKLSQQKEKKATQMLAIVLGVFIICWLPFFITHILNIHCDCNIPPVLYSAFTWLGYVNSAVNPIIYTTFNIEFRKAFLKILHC
Summary of the method: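 cAMP accumulation in DRD2-HEK293 cells measured by HTRF after 1 h detection; compounds added 10 min before NKH477 (200nM […]) forskolin-analogue stimulation, 30 min at room temperature, with Ro20-1724 present at 0.1 mM final.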
On the % scale 0 is the no-effect control and ±100 the full control effect.

O=S(=O)(O)c1ccc2c(N=Nc3ccc(S(=O)(=O)O)c4ccccc34)c(O)c(S(=O)(=O)O)cc2c1
inactive: activity change, negative = cytotoxicity [1] -5.59% [at 8.39 µM] | activity, positive = activation [2] -0.366% [at 8.39 µM] | activity change [3] 18.3% [at 5.22 µM, stronger effect = higher value] | activation [4] 0.398% [at 6.97 µM] | activation [5] 6.05% [at 5.23 µM] | activation [6] -6.7% [at 5.99 µM] | activation [7] -0.431% [at 5.99 µM] | activity change, negative = cytotoxicity [8] -6.02% [at 5.99 µM] | activity change, negative = cytotoxicity [9] -3.24% [at 5.99 µM] | activity change, negative = cytotoxicity [10] -2.08% [at 5.99 µM] | activation [11] -3.84% [at 5.99 µM] | activity, negative = inhibition [12] 0.404% [at 5.62 µM] | activation [13] 12.5% [at 7.02 µM] | activity, negative = inhibition [14] -10.6% [at 5.58 µM] | activation [15] 2.33% [at 6.97 µM] | activation [16] -1.25% [at 8.39 µM] | activity change, negative = inhibition [17] -1.96% [at 8.39 µM] | activity change, negative = inhibition [18] -2.48% [at 8.39 µM] | activation [19] -0.404% [at 8.39 µM] | activation [20] -0.0629% [at 8.39 µM]

CC(=O)Nc1ncc([N+](=O)[O-])s1
inactive: Potency [1] | Potency [2] | Potency [3] | Potency [4] | Potency [5] | Potency [6] | Potency [7] | Potency [8] | Potency [9] | Potency [10] | Potency [11] | Potency [12] | Potency [13] | Potency [14] | Potency [15] | Potency [16] | Potency [17] | Potency [18] | Potency [19] | Potency [20]

O=C1Nc2ccccc2C1=O
inactive: Potency [1] | Potency [2] | Potency [3] | Potency [4] | Potency [5] | Potency [6] | Potency [7] | Potency [8] | Potency [9] | Potency [10] | Potency [11] | Potency [12] | Potency [13] | Potency [14] | Potency [15] | Potency [16] | Potency [17] | Potency [18] | Potency [19] | Potency [20]

CC[C@@H]1C[C@H](N(Cc2cc(C(F)(F)F)cc(C(F)(F)F)c2)C(C)=O)c2cc(C(F)(F)F)ccc2N1C(=O)OC(C)C
inactive: Potency [1] | Potency [2] | Potency [3] | Potency [4] | Potency [5] | Potency [6] | Potency [7] | Potency [8] | Potency [9] | Potency [10] | Potency [11] | Potency [12] | Potency [13] | Potency [14] | Potency [15] | Potency [16] | Potency [17] | Potency [18] | Potency [19] | Potency [20]

CC1(C)CO[C@@H](CC(=O)O)CN1
inactive: Potency [1] | Potency [2] | Potency [3] | Potency [4] | Potency [5] | Potency [6] | Potency [7] | Potency [8] | Potency [9] | Potency [10] | Potency [11] | Potency [12] | Potency [13] | Potency [14] | Potency [15] | Potency [16] | Potency [17] | Potency [18] | Potency [19] | Potency [20]

FC(F)(F)c1ccccc1-n1ccnc1
inactive: Potency [1] | Potency [2] | Potency [3] | Potency [4] | Potency [5] | Potency [6] | Potency [7] | Potency [8] | Potency [9] | Potency [10] | Potency [11] | Potency [12] | Potency [13] | Potency [14] | Potency [15] | Potency [16] | Potency [17] | Potency [18] | Potency [19] | Potency [20]

C=C(C)C(=O)NCCCN(C)C
inactive: Potency [1] | Potency [2] | Potency [3] | Potency [4] | Potency [5] | Potency [6] | Potency [7] | Potency [8] | Potency [9] | Potency [10] | Potency [11] | Potency [12] | Potency [13] | Potency [14] | Potency [15] | Potency [16] | Potency [17] | Potency [18] | Potency [19] | Potency [20]
